Only some compounds are listed: those with a hit (about 3.5% of all), similar ones and a draw of the others.
MITF inh – inhibitors of human MITF; inhibition, % at 2.6 µM; AlphaScreen MITF homodimerization, bead proximity signal; AID 1259374; 650,000 compounds, 0.91% hits; O75030; in the data active means inhibition above about 50%;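 further: 0% = vehicle wells with protein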
Target sequence (O75030 whole entry, looked up): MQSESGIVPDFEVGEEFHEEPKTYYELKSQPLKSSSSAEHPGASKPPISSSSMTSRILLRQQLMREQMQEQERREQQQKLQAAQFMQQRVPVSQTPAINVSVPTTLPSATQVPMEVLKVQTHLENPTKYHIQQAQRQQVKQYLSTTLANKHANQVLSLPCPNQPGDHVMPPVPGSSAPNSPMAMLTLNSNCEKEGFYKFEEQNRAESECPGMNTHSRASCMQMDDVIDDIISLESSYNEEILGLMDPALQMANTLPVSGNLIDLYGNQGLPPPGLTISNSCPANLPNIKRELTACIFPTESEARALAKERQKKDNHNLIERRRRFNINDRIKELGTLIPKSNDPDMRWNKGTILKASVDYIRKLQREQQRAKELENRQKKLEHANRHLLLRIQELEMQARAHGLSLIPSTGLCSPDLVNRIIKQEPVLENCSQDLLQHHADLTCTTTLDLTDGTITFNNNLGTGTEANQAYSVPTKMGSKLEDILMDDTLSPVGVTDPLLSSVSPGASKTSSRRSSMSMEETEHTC
GPR151 ag – activates the human receptor GPR151 | Q8TDV0 | PathHunter beta-arrestin GPR151 cells, luminescence | activation, % at 11.2 µM | 650,000 compounds, 1% hits; in the data active means activation above about 4.9%;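 further: 0% = median of compound wells and 100% = cells with positive control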
FBW7 act – activators of human E3 ligase FBW7; Q969H0; AlphaScreen FBW7–phospho-cyclin E peptide binding, activator screen; normalized activity (activation), % at 26.1 µM; 650,000 compounds, 0.13% hits; in the data active means normalized activity above about 1.9%;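 further: purified mutant Fbw7 with reduced substrate affinity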
TEAD-YAP block – TEAD-YAP interaction inhibition. inhibition, % at 9.12 µM. HEK-TIYL cells, TEAD-Gal4/YAP UAS-luciferase luminescence. AID 1259422. 640,000 compounds, 1.4% hits; in the data active means inhibition above about 32%;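 further: 0% = median of test compound wells and 100% = reference inhibitor wells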
MITF inh conf – confirmation of human MITF inhibitors. shares compounds with MITF inh. AlphaScreen MITF homodimerization, biotin/His-MITF beads. inhibition, % at 2.6 µM. 4,700 compounds, 16% hits. AID 1259372;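 active means inhibition above a cutoff derived from the DMSO control wells, cut at about 28% in these data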;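 further: 0% = MITF dimer wells with DMSO only; inhibitors lower the bead chemiluminescence by keeping MITF from dimerizing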
AS interf ctr – counter-screen: compounds optically interfering with AlphaScreen | AID 1259376 | LysRS AlphaScreen counterscreen, signal interference, triplicate | shares compounds with MITF inh | inhibition, % at 2.6 µM | 4,700 compounds, 7.6% hits;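 active means inhibition above a cutoff derived from the DMSO control wells, cut at about 30% in these data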
GPR151 conf act – confirmation of human GPR151 activators; shares compounds with GPR151 ag; GPR151 PathHunter beta-arrestin cells, luminescence, 90 min; % of EA-reagent control over plate median; AID 1508609; activation, % at 11.2 µM; 6,700 tested, under 10 active;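 active means mean percent activation across replicates above the confirmation screen cutoff of 4.91%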
GPR119 ag – counter-screen for GPR151 activators: effect on human GPR119; shares compounds with GPR151 ag; GPR119 PathHunter beta-arrestin cells, luminescence, 90 min; 0 = compound-well median, 100 = enzyme-acceptor control; activation, % at 11.2 µM; 6,700 compounds, 0.3% hits;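 active means mean percent activation in the counterscreen above 29.09%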;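 further: counterscreen on off-target GPR119 to flag nonselective hits from the GPR151 activator screen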
Starred values were filed as active, the others as inactive; x = no result given; ! = not confirmed by another sample.

SMILES	MITF inh	GPR151 ag	FBW7 act	TEAD-YAP block	GPR151 conf act	GPR119 ag	others
CC[n+]1c(/C=C/C=C2\N(C)c3ccccc3C2(C)C)n(-c2ccccc2)c2ccc(C)cc21	-8.5	11.0*	-0.1	91.4*	3.0	38.8*
NP(=O)(Oc1ccc(Cl)cc1)Oc1ccc(Cl)cc1	15.8	6.3*	0.2	6.5	2.2	9.7
COc1ccc(CCNCc2cc(OC)c(OC)c(OC)c2)cc1OC	40.6	-1.1	0.2	13.3	x	x
CC(C)(C)c1cc(=O)[nH]c(N2CCNCC2)n1	-9.7	-0.5	0.0	1.8	x	x
CCOC(=O)CCCn1c(C(=O)OCC)c(C=O)c2ccccc21	-10.7	6.3*	0.0	0.0	0.2	12.7
COc1ccc(CCNCc2ccc(OC)cc2)cc1	21.1	-0.6	0.1	8.1	x	x
COc1cccc(CN2CCN(c3ccc(F)cc3)CC2)c1	43.5	0.3	0.0	8.1	x	x
COc1ccccc1CN1CCN(Cc2cccc(C)c2)CC1	68.5*	-1.6	-0.1	-7.1	x	x	MITF inh conf=7.8;AS interf ctr=8.9
Cc1ccccc1CN1CCN(Cc2ccc([N+](=O)[O-])cc2)CC1	63.4*	0.3	-0.4	0.9	x	x	MITF inh conf=-0.1;AS interf ctr=2.4
CN1CCN(c2ccc(/C=C(\C#N)C(N)=O)cc2[N+](=O)[O-])CC1	16.4	17.1*	0.2	0.2	1.3	4.7
COc1ccc(OC)c(N2Cc3ccccc3C2=N)c1	-13.6	5.9*	0.0	-11.4	0.1	3.4
CCCN1CCN(C(=O)Cc2c(C)nc3c(-c4ccccc4)c(C)nn3c2C)CC1	7.0	-1.9	-0.2	5.1	x	x
O=C(Cc1ccsc1)N1CCCC(N2CCOCC2)C1 (stereo not given)	10.7	5.8*	0.1	-2.2	0.4	4.0
CCn1c(/C=C/C=C2\N(C)c3ccccc3C2(C)C)[n+](Cc2ccccc2)c2ccccc21	-5.2	8.7*	0.0	92.1*	2.8	27.2
CCOc1ccc(C2SCC(=O)Nc3c2c(=O)[nH]n3C(CC)CC)cc1 (stereo not given)	7.6	7.1*	0.2	0.2	-0.3	-15.0
Fc1cccc(CN2CCN(Cc3ccc4c(c3)OCO4)CC2)c1	56.1*	-0.4	0.2	-3.0	x	x	MITF inh conf=-2.5;AS interf ctr=3.4
CC(C)(C)c1cc2nccc(C3CCNCC3)n2n1	2.6	-0.8	0.0	7.5	x	x
COc1ccc(CCNC2CCCCCC2)cc1OC	21.9	1.6	0.0	14.6	x	x
CC[C@@H]1C(=O)OC[C@@H]1Cc1cncn1C	-6.5	9.6*!	-0.1	1.8	0.4	-6.2
COc1ccc(CN2CCNCC2)cc1Br	10.1	-0.6	-0.1	18.6	x	x
COc1ccc(CC(C)NC2CCN(Cc3ccccc3)CC2)cc1OC (stereo not given)	-17.4	0.9	0.0	-4.0	x	x
COc1cc(CN2CCN(c3ccccc3F)CC2)ccc1O	22.1	-0.6	-0.1	-2.2	x	x
COc1ccc(Cc2nccc3cc(OC)c(OC)cc23)cc1OC	6.2	5.8*!	0.1	3.8	1.6	12.7
CC[n+]1c(/C=C/C=C2\N(C)c3ccccc3C2(C)C)n(-c2ccccc2)c2cc(Cl)ccc21	-24.2	8.3*	0.1	90.5*	2.9	19.8
CCC(COC(=O)NC)NC(=O)Oc1ccccc1 (stereo not given)	-0.9	5.8*	0.1	-0.6	0.2	0.9
SMILES	MITF inh	GPR151 ag	FBW7 act	TEAD-YAP block	GPR151 conf act	GPR119 ag	others
COC1=CC(=O)O[C@@H](CCc2ccc3c(c2)OCO3)C1	20.8	2.0	0.5	11.8	x	x
O=C(C1CN(CCc2c[nH]c3ccccc23)CCN1)N1CCOCC1 (stereo not given)	7.3	5.1*	-0.1	-2.5	-0.8	-14.6
C=CCOC(=O)C1=C(C)OC(N)=C(C(=O)OCC)C12C(=O)N(C)c1ccccc12 (stereo not given)	2.1	3.3	0.6	8.4	x	x
c1ccc(CN2CCc3nc4ncccc4cc3C2)cc1	2.4	-1.5	-0.2	-4.3	x	x
Cc1ccccc1CN1CCN(C)CC1	-6.8	0.6	0.0	0.9	x	x
CCN1CCN(Cc2ccc(OC)cc2)CC1	-6.6	0.3	-0.1	-5.4	x	x
C=CCN(CC#CCOc1ccccc1OC)CC=C	60.4*	10.6*	0.1	-11.3	0.0	-3.8	MITF inh conf=7.1;AS interf ctr=12.3
Cc1ccc(CN2CCN(Cc3ccc(Cl)cc3)CC2)cc1	83.5*	-0.7	-0.1	-7.4	x	x	MITF inh conf=-5.8;AS interf ctr=-4.6
Nc1ncnc2c1ncn2[C@@H]1O[C@H](COP(=O)(O)CP(=O)(O)OP(=O)(O)O)[C@H](O)C1O (stereo not given in full)	10.6	-1.5	-0.2	-3.9	x	x
CC1(C)C(c2ccccc2)=[N+]([O-])C(c2cccnc2)N1O (stereo not given)	0.4	6.2*	0.6	5.8	-0.4	-6.9
CN1CCN(CCC(=O)OC2CC3CCC(C2)N3C)CC1 (stereo not given)	8.8	1.0	0.1	4.5	x	x
CC(Cc1ccsc1)NC1CCN(c2ccc(NS(=O)(=O)N(C)C)cc2)CC1 (stereo not given)	0.4	-1.2	-0.1	-7.6	x	x
COc1cc(N2CCOCC2)ccc1C=C1C(=O)NC(=O)NC1=O	4.6	8.0*	-0.7	4.2	0.0	-3.6
COc1ccc(CN2C(=O)NC(=O)/C(=C\c3ccc([N+](=O)[O-])o3)C2=O)cc1	28.1	1.4	-0.6	-2.0	x	x
Cc1nn(Cc2ccccc2)c(Cl)c1C(=O)NC1CCCCCC1	x	7.4*	x	x	-0.8	-10.0
COc1ccc2[nH]cc(CCN(Cc3ccccc3)Cc3ccccc3)c2c1	6.7	-1.4	-0.1	5.5	x	x
C=C(C)[C@H]1CN[C@H](C(=O)O)[C@H]1CC(=O)O	-3.3	7.6*!	0.3	-2.6	-0.4	-0.9
CS(=O)(=O)c1ccc(N2CCNCC2)c(F)c1	-6.6	4.9*	0.0	-3.2	0.2	4.9
CN1C2CCC1CC(OC(=O)CNCc1cccs1)C2 (stereo not given)	51.5*	7.3*	0.0	-0.3	0.5	4.9	MITF inh conf=7.1;AS interf ctr=13.6
Cc1ccc(/C=C2\C(=O)NC(=S)N(c3cccc(F)c3)C2=O)o1	11.7	2.1	0.0	0.1	x	x
COc1cc(N2CCOCC2)ccc1/C=C1\C(=O)NC(=O)N(Cc2cccs2)C1=O	1.8	-0.7	-0.4	9.2	x	x
N/C(=N\[N+](=O)[O-])NC1CCN(Cc2ccccc2)CC1	0.2	-0.3	0.3	-5.1	x	x
